# Shown are actives, neighbours in structure and some others; about 3.9% of the full set was active somewhere.
# USP2a block = blocks human ubiquitin-specific protease USP2a; Potency, µM (doses to about 38.3 µM), without a hit: top-dose activity change, negative = inhibition, usual class: inhibitors; actives 0.01% (n = 330,000); USP2 core, Ub-CHOP2 coupled fluorogenic reporter, 485/531; O75604;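 further: potency means the concentration at half of the fitted maximal effect; plate controls were DMSO wells for no effect and full inhibition by NEM control for full effect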
#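 Deubiquitinase activity read as fluorescence (485/531 nm) after Ub-CHOP2 cleavage activates the enterokinase reporter on its substrate; USP2 core 10nM, Ub-CHOP2 and substrate 25nM each, 30min compound preincubation then 60min RT; data normalized to NEM, curves fitted.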
# GALK inhibitor = inhibitors of human galactokinase | P51570 | Purified GALK, Kinase-Glo residual ATP luminescence | actives 0.007% (n = 270,000) | Potency, µM (top dose mostly 57.5 µM), for the others: at the top dose activity change, negative = inhibition, actives largely listed as inhibitors | AID 1868; further: potency means the concentration at half of the fitted maximal effect; on the % scale 0 is the no-effect control and ±100 the full control effect
#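 ATP-depletion format; final 35 uM ATP, 100 uM D-galactose, 5 nM enzyme; pH 8.0 HEPES/Mg2+ buffer; 60 min RT; luminescence read 10 min after detection reagent.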
# D1 potentiator = enhances dopamine response at the human D1 receptor. HEK293 TREx D1 cells, calcium flux, dopamine EC20 potentiation. potentiation, % at 10 µM. actives 0.036% (n = 360,000). AID 504651; in the data active means potentiation above about 30%; further: 0% is about no effect
# Target sequence (P21728 whole entry, looked up): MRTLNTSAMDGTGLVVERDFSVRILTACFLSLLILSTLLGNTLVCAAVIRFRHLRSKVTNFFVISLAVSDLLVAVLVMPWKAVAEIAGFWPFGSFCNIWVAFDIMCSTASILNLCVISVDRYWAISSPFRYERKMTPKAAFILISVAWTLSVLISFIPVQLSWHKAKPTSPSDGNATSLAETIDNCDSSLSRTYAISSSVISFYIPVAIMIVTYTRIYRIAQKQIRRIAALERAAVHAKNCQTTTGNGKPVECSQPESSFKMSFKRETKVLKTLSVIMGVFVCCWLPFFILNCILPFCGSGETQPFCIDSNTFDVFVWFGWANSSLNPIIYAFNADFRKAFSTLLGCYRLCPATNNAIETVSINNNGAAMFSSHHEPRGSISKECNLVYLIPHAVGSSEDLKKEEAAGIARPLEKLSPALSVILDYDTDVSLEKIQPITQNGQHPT
# Eya2 inh = Eya2 (human) phosphatase inhibition | O00167 | recombinant Eya2, OMFP fluorescence dephosphorylation (OMFP is methylfluorescein phosphate) | Potency, µM (series often up to 76.9 µM), for inactives: at the highest dose activity, negative = inhibition, hits mostly inhibitors | actives 0.006% (n = 330,000) | AID 488837; further: potency means the concentration at half of the fitted maximal effect; on the % scale 0 is the no-effect control and ±100 the full control effect
#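 Eya2 protein (added as 0.2 uM solution) was preincubated with compound for 10 min at ambient temperature in 50 mM HEPES pH 7.5, 50 mM NaCl, 5 uM MgCl2, 0.05% BSA, 1 mM DTT. OMFP (added at 50 uM) then reacted 10 min; fluorescence read at 485/525 nm.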
# D1 antagonist = blocks dopamine activation of the human D1 receptor; P21728; HEK293 TREx D1 cells, calcium flux, dopamine EC80; hits give low values; actives 3.2% (n = 360,000); activity change, negative = inhibition, % at 10 µM; in the data active means activity change below about -30%; further: on the % scale 0 is the no-effect control and ±100 the full control effect
#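 Tetracycline-induced HEK293 Trex D1 cells, force-coupled to calcium, dye-loaded; compounds added and read 180 s, then EC80 dopamine added and calcium flux tracked kinetically another 180 s.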
# D1 ag = activates the human D1 dopamine receptor | P21728 | HEK293 T-REx D1 cells, calcium flux, agonist mode | activation, % at 2 µM | actives 1% (n = 360,000) | AID 504660; in the data active means activation above about 30%; further: 0% is about no effect
#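 Inducible HEK293 T-REx D1 cells, force-coupled to calcium signalling, were plated at 4000 cells/well with tetracycline and held overnight at 30 C. After no-wash calcium dye loading, compound-evoked calcium rise over 180 s flagged agonists.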
# Active calls of the source: *; nt = no result shown; ! = a repeat was not active; [ ] = remark or other dose. Unless noted, the call rests on the fitted dose curve; in most records, active means well fitted inhibition curve with a large enough effect; inconclusive means small, poorly fitted or top-dose-only effect, or effect the other way; inactive means flat fitted curve, though single readings scatter.
SMILES,USP2a block,GALK inhibitor,D1 potentiator,Eya2 inh,D1 antagonist,D1 ag
Cc1cccc(C)c1OCC(=O)NC1CC1,0%,-1%,-4,-3%,-47*,-2
Cc1cccc(Oc2nc3ccccn3c(=O)c2/C=C(\C#N)C(=O)NC2CCS(=O)(=O)C2)c1 (stereo not drawn),-2%,-3%,-5,1%,10,1
Cc1ccccc1C(=O)NNc1ncnc2c1cnn2C,3%,7%,-5,-26%,-9,0
CC(=O)N1CCCc2cc(S(=O)(=O)NCc3ccc(N(C)C)cc3)ccc21,nt,nt,-6,nt,1,7
COc1ccccc1C(=O)NNC(=O)c1ccccc1Br,4%,1%,-6,-1%,4,0
CCOC(=O)/C=c1\s/c(=C\c2ccccc2C)c(=O)n1CC(=O)NCc1ccc2c(c1)OCO2,1%,0%,-10,0%,-57*,5
CN(C)C(=O)/C(=C\c1ccc(-c2cccc([N+](=O)[O-])c2)o1)NC(=O)c1ccccc1,-5%,-2%,-7,-20%,13,0
Cc1nc([N+](=O)[O-])cn1Cc1cccc([N+](=O)[O-])c1,6%,-2%,-6,-3%,-31*,3
Cc1ccc(-n2ncc3c(NNC(=O)c4ccccc4C)ncnc32)cc1,nt,nt,0,nt,-36*,-2
Cc1c(Cl)cccc1-n1ncc(C(=O)N2CCc3ccccc3C2)c1C1CCN(C(=O)OC(C)(C)C)CC1,nt,nt,-4,nt,-16,4
COc1ccc2c(c1)c(=O)c(S(=O)(=O)c1ccccc1)cn2CC(=O)Nc1ccc(C)c(Cl)c1,nt,nt,-2,nt,0,5
O=C(Cn1ncc2c(=O)oc3ccccc3c21)NCc1ccccc1Cl,nt,nt,-2,nt,-10,2
CC1CCCN(CCCNC(=O)c2ccc(NC(=O)C3=CSCCO3)cc2)C1 (stereo not drawn),0%,2%,10,7%,-6,3
CCN(CC)S(=O)(=O)c1nnc(NC(=O)COc2ccc(C)cc2)s1,nt,nt,-1,nt,-4,1
Cc1onc(-c2c(Cl)cccc2Cl)c1C(=O)N1CCCc2ccccc21,4%,0%,1,-3%,18,139*
O=C(O)c1cc(O)c2c(c1)[C@@H]([C@H]1c3cc(C(=O)O)cc(O)c3C(=O)c3c(O[C@@H]4O[C@H](CO)[C@@H](O)[C@H](O)[C@H]4O)cccc31)c1cccc(OC3O[C@H](CO)[C@@H](O)[C@H](O)[C@H]3O)c1C2=O (stereo partly drawn),3.2µM*,nt,-2,-33%,-17,-2
O=C(CN1C2CCCC1CC(NC(=O)c1ccccc1)C2)Nc1ccccc1 (stereo not drawn),0%,-2%,-4,-1%,-53*,9
CCS(=O)(=O)N1CCC(C(=O)NC2CCCCCCC2)CC1,1%,2%,-4,12%,-1,2
CN1CCN(CCCOc2ccc(-c3ccccc3)cc2)CC1,3%,3%,-1,11%,-33*,18
COc1ccc(-c2oc3ncn4nc(-c5ccccc5O)nc4c3c2-c2ccc(OC)cc2)cc1,nt,nt,1,nt,8,2
O=C(C1=C[C@H](c2ccccc2)C[C@H](OCCCCO)O1)N1CCOCC1,-2%,0%,-1,-10%,-40*,5
COC(=O)c1cc(NC(=O)c2oc(=O)c3ccccc3c2-c2ccccc2)cc(C(=O)OC)c1,nt,nt,4,nt,5,0
Cc1[nH]c2ccccc2c1SCC(=O)N1CCC(C)CC1,2%,6%,-3,-11%,-49*,0
O=C(N/N=C/c1ccccn1)c1ccccc1,5%,-1%,-2,6%,-18,2
Cc1cccc(-n2ncc3c(Nc4ccc(F)cc4)ncnc32)c1,-3%,0%,-17,14%,-49*,0
SMILES,USP2a block,GALK inhibitor,D1 potentiator,Eya2 inh,D1 antagonist,D1 ag
CC(=O)c1cccc(NS(=O)(=O)c2c(C)nc3sc(C)cn3c2=O)c1,nt,nt,-1,nt,-13,13
CCOC(=O)c1ccc2c(c1)N(C)C(=O)c1ccccc1S2,1%,6%,-1,2%,3,1
CC(C)N(Cc1ccccc1)C(=S)NC1CCCCC1,-1%,13%,-15,3%,-31*,5
N#CCC(=O)Nc1ccc(C(=O)OCC(=O)N=c2sccn2Cc2ccccc2Cl)cc1,3%,nt,-10,22%,-46*,4
COc1ccc(Cn2cc(C(=O)c3ccc(Cl)cc3)c(=O)c3cc4c(cc32)OCO4)cc1,nt,nt,-3,nt,-7,6
O=C(Nc1ccc(N2CCOCC2)cc1)Nc1ccc(Cl)c(Cl)c1,-1%,0%,-4,-13%,-31*,17
Cc1ccc(C)c(NC(=O)Cn2c(=O)n(CCCS(=O)(=O)C3CCCCC3)c(=O)c3ccccc32)c1,nt,nt,-3,nt,-8,9
CC(NC(=O)CCCN1C(=O)c2ccccc2C1=O)c1ccc2c(c1)CCCC2 (stereo not drawn),1%,0%,9,-17%,-40*,3
CC1CCc2noc(NC(=O)c3ccccc3[N+](=O)[O-])c2C1 (stereo not drawn),nt,nt,0,nt,-4,-1
Cc1ccccc1OCCn1c(=O)oc2ccccc21,3%,-5%,10,-3%,13,5
COc1ccc(CCNC(=O)COc2ccc(-c3ccc(C)cc3)cc2)cc1OC,4%,-2%,-1,-18%,-31*,2
O=C1Nc2ccccc2S/C1=C/c1cccs1,0%,nt,-5,-9%,-8,5
Cc1cc(C)c([N+](=O)[O-])cc1-c1ccc(/C=N/c2c(-c3ccco3)nc3ccccn23)o1,1%,-1%,1,-8%,-50*,2
Cc1ccc(NC(=O)Cc2c(C(=O)O)n(C)c3ccccc23)cc1F,-1%,-1%,1,-3%,-1,0
COc1ccc(C2=NS(=O)(=O)N(C)C(C(=O)Nc3ccc(OC(F)(F)F)cc3)=C2)cc1,nt,nt,-2,nt,-37*,4
N/C(=N\OC(=O)c1ccccc1)c1cccnc1,0%,5%,2,1%,-50*,3
COc1ccc(C(=O)NCC(=O)N2CCC(Cc3ccccc3)CC2)cc1OC,3%,nt,-2,15%,-9,1
CCN(c1ccccc1)S(=O)(=O)c1cc(Br)cc2c1N(C(=O)C1CC1)CC2,nt,nt,0,nt,-19,6
O=C1CS/C(=N/N=C2CCCC2)N1,6%,6%,5,0%,-48*,4
CCOc1ccc(CCNC(=O)C(C)N2C(=O)CC(C)(C)Sc3ccccc32)cc1 (stereo not drawn),0%,-2%,-9,-5%,-1,38*
Nc1nc(COC(=O)c2ccc3c(c2)OCCO3)nc(Nc2ccccc2)n1,-1%,nt,-6,3%,-31*,33*
